This note sets out measurements from PubChem BioAssay (NCI).

Some test systems named below: SR leukemia; RPMI-8226 leukemia; OVCAR-8 ovarian; OVCAR-5 ovarian; OVCAR-4 ovarian; SK-OV-3 ovarian; IGROV1 ovarian; OVCAR-3 ovarian; HS 578T breast; NCI/ADR-RES ovarian.
Experiment in all cases: NCI-60 one-dose screen, 48 h (100 = growth as untreated, 0 = no growth, -100 = all killed)
What all share (details): 10 µM unless noted

Where “and” joins values, the source holds several entries; their conditions need not be identical. Equal entries are not always repeated. The panel holds about 83,000 compounds, 20% with a hit somewhere; the sample as a whole holds those more often.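 Assay: single dose, 48 h. Readout: percent growth (0 = no net growth; negative = cell death). Active: <10.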 Calls of active or inactive are those of the source.

`OCCSc1ccc(Cl)cc1`: the growth was 117% (inactive) and 99.7% (inactive) with SR leukemia; 122% (inactive) and 84.6% (inactive) in the assay with RPMI-8226 leukemia; 111% (inactive) and 103% (inactive) in the assay on OVCAR-8 ovarian; 105% (inactive) and 91.1% (inactive) in the assay with OVCAR-5 ovarian; 104% (inactive) and 99.9% (inactive) in the assay on OVCAR-4 ovarian; 112% (inactive) and 86.9% (inactive) with SK-OV-3 ovarian. The growth is 109% (inactive) and 93.6% (inactive) with IGROV1 ovarian; 124% (inactive) and 110% (inactive) with OVCAR-3 ovarian; 101% (inactive) with HS 578T breast.

On to `O=C(Nc1ccccc1)OCC(CN1CCCCC1)OC(=O)Nc1ccccc1` (centres undefined), for which the growth in the assay on SR leukemia was 82.9% (inactive); in the assay on RPMI-8226 leukemia, 90.6% (inactive); with OVCAR-8 ovarian, 92.8% (inactive) and 95.1% (inactive); in the assay on OVCAR-5 ovarian, 105% (inactive) and 96.7% (inactive); in the assay on OVCAR-4 ovarian it was 76.4% (inactive) and 104% (inactive); in the assay with SK-OV-3 ovarian it was 89.4% (inactive) and 93.8% (inactive). The growth with IGROV1 ovarian is 68.8% (inactive) and 98.3% (inactive); with OVCAR-3 ovarian, 91.2% (inactive) and 101% (inactive); in the assay with HS 578T breast, 91.6% (inactive).

Regarding `Oc1cccnc1CN1CCOCC1`, the growth in the assay with SR leukemia is 103% (inactive); in the assay on RPMI-8226 leukemia, 104% (inactive) and 96.7% (inactive); in the assay on OVCAR-8 ovarian, 93.5% (inactive) and 95.3% (inactive); with OVCAR-5 ovarian, 112% (inactive) and 92.8% (inactive); in the assay on OVCAR-4 ovarian it was 94.9% (inactive); in the assay on SK-OV-3 ovarian, 101% (inactive) and 105% (inactive). In addition, the growth in the assay with IGROV1 ovarian is 106% (inactive) and 109% (inactive); in the assay on OVCAR-3 ovarian it was 118% (inactive) and 110% (inactive); with HS 578T breast, 115% (inactive) and 105% (inactive).

For `OC(CC(c1ccccc1)c1cccc2ccccc12)(c1ccccc1)c1ccccc1` (centres undefined), the growth in the assay on SR leukemia was 94.9% (inactive) and 63.1% (inactive); in the assay with RPMI-8226 leukemia it was 88.4% (inactive) and 67.4% (inactive); in the assay with OVCAR-8 ovarian it was 72.8% (inactive) and 87.1% (inactive); with OVCAR-5 ovarian, 92.1% (inactive) and 89.9% (inactive); in the assay on OVCAR-4 ovarian it was 81.3% (inactive) and 75.7% (inactive); in the assay on SK-OV-3 ovarian it was 85.4% (inactive) and 93.1% (inactive). The growth was 88.6% (inactive) and 84.8% (inactive) in the assay on IGROV1 ovarian; 94.1% (inactive) and 90.6% (inactive) with OVCAR-3 ovarian; 84.4% (inactive) and 86.6% (inactive) with HS 578T breast.

`Nc1ccc2ccc(NS(=O)(=O)N3CCCCC3)cc2c1`: the growth is 6.48% (active) in the assay with SR leukemia; 46% (inactive) with RPMI-8226 leukemia; 34.2% (inactive) with OVCAR-8 ovarian; 56.1% (inactive) with OVCAR-5 ovarian; 39.2% (inactive) with OVCAR-4 ovarian; 31.8% (inactive) in the assay on SK-OV-3 ovarian. The growth was 76.3% (inactive) in the assay with IGROV1 ovarian, -9.56% (active) with OVCAR-3 ovarian and 20.9% (inactive) in the assay with HS 578T breast.

`CS(=O)(=O)c1nsc(N)n1`: the growth in the assay on SR leukemia was 98.8% (inactive); in the assay with RPMI-8226 leukemia, 106% (inactive); in the assay on OVCAR-8 ovarian, 104% (inactive); with OVCAR-5 ovarian it was 97.3% (inactive); in the assay on OVCAR-4 ovarian, 103% (inactive); with SK-OV-3 ovarian, 95.4% (inactive). For the same compound, the growth was 101% (inactive) in the assay on IGROV1 ovarian, 107% (inactive) in the assay with OVCAR-3 ovarian and 103% (inactive) in the assay with HS 578T breast.

On to `Cc1onc(-c2c(F)cccc2Cl)c1-c1ncc(-c2ccc(Cl)cc2)o1`, for which the growth in the assay on SR leukemia is 11% (inactive); in the assay on RPMI-8226 leukemia, 26.2% (inactive) and 23.4% (inactive); in the assay with OVCAR-8 ovarian, 55.7% (inactive) and 35.5% (inactive); in the assay on OVCAR-5 ovarian it was 73.5% (inactive) and 68.1% (inactive); in the assay with OVCAR-4 ovarian, 80.9% (inactive) and 47.9% (inactive); in the assay with SK-OV-3 ovarian, 71% (inactive) and 61.4% (inactive). Moreover, the growth in the assay on IGROV1 ovarian was 49.1% (inactive) and 33.3% (inactive); in the assay with OVCAR-3 ovarian, 63.4% (inactive) and 45.9% (inactive); with HS 578T breast it was 84.8% (inactive) and 57.3% (inactive).

`CCNC1=CC(=O)c2ncccc2C1=O`: the growth in the assay with SR leukemia was 50.9% (inactive); with RPMI-8226 leukemia it was 66.4% (inactive); in the assay with OVCAR-8 ovarian, 51.9% (inactive); with OVCAR-5 ovarian it was -53.7% (active); in the assay on OVCAR-4 ovarian it was 47.1% (inactive); in the assay with SK-OV-3 ovarian, 73.5% (inactive). Further, the growth with IGROV1 ovarian was 63.2% (inactive); in the assay on OVCAR-3 ovarian, 1.49% (active); with HS 578T breast, -15.9% (active).

As for `O=C1C=CC[C@H](/C=C/c2ccccc2)O1`, the growth was 5.19% (active) with SR leukemia; -34.8% (active) in the assay with RPMI-8226 leukemia; 21.2% (inactive) and 14.4% (inactive) with OVCAR-8 ovarian; 57.6% (inactive) and 54.9% (inactive) in the assay on OVCAR-5 ovarian; 36% (inactive) and 33.6% (inactive) in the assay with OVCAR-4 ovarian; 132% (inactive) and 7.79% (active) in the assay on SK-OV-3 ovarian. For the same compound, the growth in the assay with IGROV1 ovarian was -35.5% (active) and 15.7% (inactive); in the assay on OVCAR-3 ovarian, 1.02% (active) and -41.3% (active); with HS 578T breast, 25.4% (inactive) and 19.5% (inactive).

For `CC(=O)Nc1cscc1NC(C)=O`, the growth was 90.1% (inactive) in the assay with SR leukemia; 95.8% (inactive) in the assay on RPMI-8226 leukemia; 107% (inactive) with OVCAR-8 ovarian; 91.9% (inactive) in the assay with OVCAR-5 ovarian; 100% (inactive) in the assay on OVCAR-4 ovarian; 103% (inactive) with SK-OV-3 ovarian. Besides, the growth in the assay on IGROV1 ovarian is 99.2% (inactive); in the assay on OVCAR-3 ovarian, 102% (inactive); in the assay on HS 578T breast it was 103% (inactive).

As to `COc1ccc(C(=O)C(O)c2ccc(OC)cc2)cc1` (centres undefined), the growth is 102% (inactive) and 94% (inactive) with SR leukemia; 112% (inactive) and 106% (inactive) in the assay on RPMI-8226 leukemia; 99.8% (inactive) and 101% (inactive) in the assay on OVCAR-8 ovarian; 111% (inactive) and 109% (inactive) with OVCAR-5 ovarian; 103% (inactive) and 102% (inactive) in the assay with OVCAR-4 ovarian; 106% (inactive) and 101% (inactive) in the assay on SK-OV-3 ovarian. Besides, the growth with IGROV1 ovarian is 102% (inactive) and 110% (inactive); with OVCAR-3 ovarian, 112% (inactive) and 107% (inactive); in the assay with HS 578T breast it was 112% (inactive) and 102% (inactive); in the assay with NCI/ADR-RES ovarian, 102% (inactive).

As to `CC(C)(C)OC(=O)NCCc1ccc(N)cc1`, the growth was 99.5% (inactive) in the assay with SR leukemia; 91.4% (inactive) with RPMI-8226 leukemia; 104% (inactive) in the assay on OVCAR-8 ovarian; 111% (inactive) in the assay on OVCAR-5 ovarian; 98.8% (inactive) in the assay with OVCAR-4 ovarian; 101% (inactive) in the assay with SK-OV-3 ovarian. Besides, the growth in the assay with IGROV1 ovarian was 104% (inactive); in the assay with OVCAR-3 ovarian it was 106% (inactive); with HS 578T breast it was 96% (inactive).
